Data taken from PMC7862700, “An all-to-all approach to the identification of sequence-specific readers for epigenetic DNA modifications on cytosine”.

What was measured:
Assay in all cases: DAPPL (digital affinity profiling via proximity ligation, sequencing); 10 mM Tris-HCl pH 7.5, 50 mM NaCl, 1 mM DTT, 4% glycerol, room temperature, 30 min; GST-TFs on glutathione beads, 16-mer random dsDNA library, 0.1% formaldehyde crosslink after washing; high values mean tight binding
Conditions in all cases: protein: recombinant; tags: N-terminal GST; dsDNA, one strand shown
FLI1 = biological target: T1, FLI1 (Homo sapiens, UniProt Q01543 1-452)
T1 sequence: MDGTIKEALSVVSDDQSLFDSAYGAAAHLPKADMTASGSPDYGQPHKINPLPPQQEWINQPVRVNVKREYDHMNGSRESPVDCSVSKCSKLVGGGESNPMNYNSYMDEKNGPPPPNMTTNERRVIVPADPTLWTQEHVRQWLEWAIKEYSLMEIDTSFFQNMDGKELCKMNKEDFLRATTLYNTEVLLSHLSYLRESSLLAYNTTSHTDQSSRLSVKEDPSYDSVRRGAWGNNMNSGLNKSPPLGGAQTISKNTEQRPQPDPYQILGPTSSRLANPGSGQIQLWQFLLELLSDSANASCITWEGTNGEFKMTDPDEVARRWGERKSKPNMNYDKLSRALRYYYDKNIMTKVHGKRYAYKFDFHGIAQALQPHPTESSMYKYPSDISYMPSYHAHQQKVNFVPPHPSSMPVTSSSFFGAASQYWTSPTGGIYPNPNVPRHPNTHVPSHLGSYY
Method in brief: (§1)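 Binding signal is defined as a hexamer's read frequency for one factor over its frequency for the tag-only sample. To obtain reads, GST-fused human transcription factors were expressed in yeast, captured on glutathione beads, barcoded with DNA and pooled with that sample. Pools met 200 nmole of a 16-mer random double-stranded DNA library in Tris/NaCl/DTT/glycerol buffer for 30 min at room temperature before washing, 0.1% formaldehyde crosslinking, proximity ligation (BsaI/T4 ligase, 1 h, 37 °C), PCR and Illumina NextSeq500 sequencing.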

ERG = biological target: T2, ERG (Homo sapiens, UniProt P11308 1-479)
T2 sequence: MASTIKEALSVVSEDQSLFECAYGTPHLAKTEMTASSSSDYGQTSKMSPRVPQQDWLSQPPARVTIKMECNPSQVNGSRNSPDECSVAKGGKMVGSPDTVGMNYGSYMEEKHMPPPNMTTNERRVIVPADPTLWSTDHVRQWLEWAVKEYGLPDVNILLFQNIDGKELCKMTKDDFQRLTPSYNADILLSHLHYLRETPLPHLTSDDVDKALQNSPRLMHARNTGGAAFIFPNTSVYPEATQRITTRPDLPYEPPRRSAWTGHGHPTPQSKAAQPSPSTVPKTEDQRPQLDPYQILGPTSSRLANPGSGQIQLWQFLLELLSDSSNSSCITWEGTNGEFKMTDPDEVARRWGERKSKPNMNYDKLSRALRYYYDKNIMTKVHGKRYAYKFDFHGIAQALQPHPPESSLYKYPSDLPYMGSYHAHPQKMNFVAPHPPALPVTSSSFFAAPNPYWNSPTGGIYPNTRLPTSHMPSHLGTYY
Method in brief: as §1

ELF1 = ELF1 (Homo sapiens, UniProt P32519 1-619)
Method in brief: as §1

ETV5 = ETV5 (Homo sapiens, UniProt P41161 1-510)
Method in brief: as §1

SPIC = biological target: T3, SPIC (Homo sapiens, UniProt Q8N5J4 1-248)
T3 sequence: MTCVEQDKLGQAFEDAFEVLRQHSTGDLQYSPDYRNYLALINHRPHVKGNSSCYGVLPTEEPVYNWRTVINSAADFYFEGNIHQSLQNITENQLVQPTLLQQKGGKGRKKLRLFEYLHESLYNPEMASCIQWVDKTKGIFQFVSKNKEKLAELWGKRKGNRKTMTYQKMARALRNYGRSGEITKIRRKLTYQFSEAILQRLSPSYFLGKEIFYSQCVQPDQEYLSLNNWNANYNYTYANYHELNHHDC
Method in brief: as §1

ELF4 = ELF4 (Homo sapiens, UniProt Q99607 1-663)
Method in brief: as §1

ERF = biological target: T4, ERF (Homo sapiens, UniProt P50548 1-548)
T4 sequence: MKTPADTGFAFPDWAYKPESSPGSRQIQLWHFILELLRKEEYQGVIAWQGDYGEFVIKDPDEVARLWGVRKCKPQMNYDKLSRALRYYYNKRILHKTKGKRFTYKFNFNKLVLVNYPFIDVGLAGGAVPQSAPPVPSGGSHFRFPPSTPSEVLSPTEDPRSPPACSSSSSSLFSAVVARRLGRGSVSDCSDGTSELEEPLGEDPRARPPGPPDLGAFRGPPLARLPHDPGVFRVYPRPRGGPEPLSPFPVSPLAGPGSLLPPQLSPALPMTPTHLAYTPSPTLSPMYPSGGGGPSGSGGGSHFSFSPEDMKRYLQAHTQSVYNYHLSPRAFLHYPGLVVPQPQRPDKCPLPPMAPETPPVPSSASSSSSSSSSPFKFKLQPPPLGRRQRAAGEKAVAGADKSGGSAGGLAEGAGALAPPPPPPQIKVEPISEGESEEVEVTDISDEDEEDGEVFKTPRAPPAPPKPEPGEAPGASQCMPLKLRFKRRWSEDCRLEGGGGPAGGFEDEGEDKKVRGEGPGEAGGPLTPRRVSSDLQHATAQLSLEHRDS
Method in brief: as §1

ETV3L = biological target: T5, ETV3L (Homo sapiens, UniProt Q6ZN32 1-361)
T5 sequence: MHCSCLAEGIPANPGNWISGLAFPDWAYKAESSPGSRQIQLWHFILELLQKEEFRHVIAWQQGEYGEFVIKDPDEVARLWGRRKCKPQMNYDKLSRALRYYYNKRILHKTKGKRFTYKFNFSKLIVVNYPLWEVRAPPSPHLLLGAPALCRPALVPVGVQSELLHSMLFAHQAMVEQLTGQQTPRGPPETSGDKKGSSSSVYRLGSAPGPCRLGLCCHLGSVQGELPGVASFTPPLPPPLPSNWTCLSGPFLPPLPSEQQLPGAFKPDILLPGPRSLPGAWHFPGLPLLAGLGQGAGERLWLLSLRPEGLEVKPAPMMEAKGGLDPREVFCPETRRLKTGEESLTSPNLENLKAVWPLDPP
Method in brief: as §1

SPDEF = biological target: T6, SPDEF (Homo sapiens, UniProt O95238 1-335)
T6 sequence: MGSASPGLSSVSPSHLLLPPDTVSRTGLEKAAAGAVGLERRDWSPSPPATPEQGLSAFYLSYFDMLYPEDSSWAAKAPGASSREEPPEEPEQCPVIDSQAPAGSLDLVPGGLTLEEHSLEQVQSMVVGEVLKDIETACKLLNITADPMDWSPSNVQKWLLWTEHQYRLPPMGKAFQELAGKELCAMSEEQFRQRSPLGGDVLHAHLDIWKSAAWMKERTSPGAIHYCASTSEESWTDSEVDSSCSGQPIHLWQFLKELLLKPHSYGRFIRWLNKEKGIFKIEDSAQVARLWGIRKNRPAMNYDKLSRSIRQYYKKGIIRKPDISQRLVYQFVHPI
Method in brief: as §1

Chain of ETV5 (P41161 whole entry): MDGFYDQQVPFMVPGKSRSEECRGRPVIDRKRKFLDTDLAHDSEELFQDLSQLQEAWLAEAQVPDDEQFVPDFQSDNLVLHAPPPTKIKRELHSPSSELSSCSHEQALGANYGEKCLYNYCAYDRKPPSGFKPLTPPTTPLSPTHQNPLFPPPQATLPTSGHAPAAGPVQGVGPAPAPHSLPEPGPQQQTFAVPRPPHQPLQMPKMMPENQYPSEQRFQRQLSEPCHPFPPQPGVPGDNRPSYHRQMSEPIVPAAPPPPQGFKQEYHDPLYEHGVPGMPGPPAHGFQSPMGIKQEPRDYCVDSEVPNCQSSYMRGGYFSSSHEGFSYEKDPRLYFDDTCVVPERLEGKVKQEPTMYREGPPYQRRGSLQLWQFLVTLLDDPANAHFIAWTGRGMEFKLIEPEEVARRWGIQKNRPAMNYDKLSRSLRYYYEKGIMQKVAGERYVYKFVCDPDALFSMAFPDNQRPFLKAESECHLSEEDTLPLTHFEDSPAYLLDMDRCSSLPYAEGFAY
Chain of ELF1 (P32519 whole entry): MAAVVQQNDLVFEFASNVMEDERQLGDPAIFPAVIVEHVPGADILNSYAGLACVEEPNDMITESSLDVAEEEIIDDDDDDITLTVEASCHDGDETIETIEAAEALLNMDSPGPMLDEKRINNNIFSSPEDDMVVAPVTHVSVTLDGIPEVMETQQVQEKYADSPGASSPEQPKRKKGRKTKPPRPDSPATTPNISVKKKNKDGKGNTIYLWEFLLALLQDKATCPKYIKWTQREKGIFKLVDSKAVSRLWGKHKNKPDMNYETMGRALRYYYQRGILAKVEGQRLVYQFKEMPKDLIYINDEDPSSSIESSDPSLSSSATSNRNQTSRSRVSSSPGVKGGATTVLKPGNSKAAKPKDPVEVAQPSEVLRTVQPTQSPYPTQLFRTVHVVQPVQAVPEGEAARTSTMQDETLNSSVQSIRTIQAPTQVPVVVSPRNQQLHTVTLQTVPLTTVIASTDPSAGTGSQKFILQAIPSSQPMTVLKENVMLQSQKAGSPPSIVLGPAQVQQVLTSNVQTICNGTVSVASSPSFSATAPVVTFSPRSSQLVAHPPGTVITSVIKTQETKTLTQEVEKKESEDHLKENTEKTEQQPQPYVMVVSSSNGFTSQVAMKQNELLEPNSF
Chain of ELF4 (Q99607 whole entry): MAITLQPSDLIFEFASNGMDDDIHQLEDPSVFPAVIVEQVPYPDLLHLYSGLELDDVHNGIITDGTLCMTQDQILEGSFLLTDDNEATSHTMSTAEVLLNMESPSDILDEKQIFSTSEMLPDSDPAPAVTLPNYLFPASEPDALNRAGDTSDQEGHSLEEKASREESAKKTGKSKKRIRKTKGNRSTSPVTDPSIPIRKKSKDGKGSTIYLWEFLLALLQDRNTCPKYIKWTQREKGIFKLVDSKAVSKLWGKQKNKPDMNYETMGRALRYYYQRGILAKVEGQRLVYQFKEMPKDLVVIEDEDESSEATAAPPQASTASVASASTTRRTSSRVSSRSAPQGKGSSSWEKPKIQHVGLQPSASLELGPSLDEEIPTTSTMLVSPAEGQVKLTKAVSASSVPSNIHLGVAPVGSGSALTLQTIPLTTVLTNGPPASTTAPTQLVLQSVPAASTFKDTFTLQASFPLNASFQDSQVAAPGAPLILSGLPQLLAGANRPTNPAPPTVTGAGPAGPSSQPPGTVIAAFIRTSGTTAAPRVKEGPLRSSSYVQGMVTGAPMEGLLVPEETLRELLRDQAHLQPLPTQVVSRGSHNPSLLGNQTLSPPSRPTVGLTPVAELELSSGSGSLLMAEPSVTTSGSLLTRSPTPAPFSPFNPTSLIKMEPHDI

GGTCCT
binding signal (FLI1): 1.02 fold enrichment (6-mer frequency, TF over GST control)
binding signal (ERG): 1.01 fold enrichment (6-mer frequency, TF over GST control)
binding signal (ELF1): 1.06 fold enrichment (6-mer frequency, TF over GST control)
binding signal (ETV5): 1 fold enrichment (6-mer frequency, TF over GST control)
binding signal (SPIC): 1.11 fold enrichment (6-mer frequency, TF over GST control)
binding signal (ELF4): 1.02 fold enrichment (6-mer frequency, TF over GST control)
binding signal (ERF): 1.16 fold enrichment (6-mer frequency, TF over GST control)
binding signal (ETV3L): 1.03 fold enrichment (6-mer frequency, TF over GST control)
binding signal (SPDEF): 1.1 fold enrichment (6-mer frequency, TF over GST control)
